From PubChem BioAssay
Records with an inconclusive call do not appear. Calls of active or inactive are those of the source. Unless noted, the rule behind the calls is not given here.

How the values were obtained:
[1] = reducers of polyQ inclusions in PC12 cells, cell-based, NGF-treated PC12, GFPQ80 (AID 1614); conditions: PC12 NGF-treated GFP-polyQ80 inclusion reduction;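 note: lower means fewer inclusions and 0 means no inclusions at all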
[2] = test system: Aerobactin synthetase IucA (Klebsiella pneumoniae); test: IucA aerobactin synthetase inhibitors, biochemical, Tocris library, absorbance (AID 1345561); conditions: purified IucA enzyme assay, absorbance (OD) read-out; stronger effect = lower value;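 tested at 8 µM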;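 note: 100% = enzyme without compound and 0% = no enzyme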
[3] = growth inhibition of DIPG glioma cells, dose response, cell-based, SU-DIPG-XVII, MIPE5.0, CellTiter-Glo, qHTS (AID 1347060; cut-off not given, nearly all actives have AC50 up to about 26 µM;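 for AC50: cells exposed to compound for 48 hours before viability readout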); conditions: SU-DIPG-XVII viability, CellTiter-Glo ATP luminescence
[4] = growth inhibition of DIPG glioma cells, dose response, cell-based, SU-DIPG-XIII, MIPE5.0, CellTiter-Glo, qHTS (AID 1347064; cut-off not given, nearly all actives have AC50 up to about 23 µM;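 for AC50: cells exposed to compound for 48 hours before the viability read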); conditions: SU-DIPG-XIII viability, CellTiter-Glo ATP luminescence
[5] = viability loss in pontine glioma line – cell-based, SU-DIPG-XXV, MIPE5.0, CellTiter-Glo, qHTS, dose response (AID 1347065; cut-off not given, nearly all actives have AC50 up to about 26 µM;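 note: cells exposed to compound for 48 hours before ATP readout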); conditions: CellTiter-Glo ATP luminescence
[6] = SU-DIPG-XXV glioma cell viability, MIPE5.0 library, qHTS (AID 1347068; cut-off not given, nearly all actives have IC50 up to about 30 µM;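 for IC50: cells exposed to compound for 48 hours before viability readout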)
[7] = circadian clock period modulators, cell-based, LOPAC library, luminescence reporter (AID 2774); conditions: circadian reporter cells, at 7 µM, actives lie on both sides;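 note: values are relative to mean of DMSO wells on each plate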
[8] = hESC survival regulators, cell-based (AID 493140); conditions: human embryonic stem cell survival screen; stronger effect = higher value;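 note: cells exposed to compounds for four days before counting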
[9] = test system: Hepatitis C virus NS3 helicase; test: HCV NS3 helicase inhibitors, primary screen, biochemical, fluorescence polarization, LOPAC1280 library (AID 687035; in the data active = inhibition above about 37%); conditions: Purified HCV NS3 helicase, Cy5-dT15 ssDNA binding fluorescence polarization; stronger effect = higher value; concentration not given here
[10] = Cy5 fluorescence quenching or enhancement artefacts, artefact control for HCV NS3 helicase inhibitor project, biochemical, LOPAC1280 (AID 687037); conditions: Cy5-DNA-NS3h complex fluorescence interference counterscreen
[11] = SU-DIPG-VI glioma cell viability, MIPE4.0 library, CellTiter-Glo luminescence, qHTS (AID 1347066; cut-off not given, nearly all actives have AC50 up to about 30 µM;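 note: cells exposed to compound for 48 hours before readout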); conditions: CellTiter-Glo ATP luminescence
[12] = phospholipid biosynthesis inhibitors in animal cells, primary screen, cell-based, LOPAC library, screen 4 (AID 1347384); conditions: phospholipid biosynthesis inhibition screen, at 10 µM

SMILES: COc1cc(OC)c2ccc(=O)oc2c1
- inclusion score [1]: 2

SMILES: C[C@]12CCC3c4ccc(OS(=O)(=O)O)cc4CCC3C1CC[C@H]2O (stereo partly drawn)
- inclusion score [1]: 2

SMILES: COc1c(OC)c2occc2c2oc(=O)ccc12
- inclusion score [1]: 2

SMILES: C[C@@]12C(=O)OC(=O)[C@]1(C)[C@H]1CC[C@@H]2O1
- remaining activity [2]: 119% (inactive)
- AC50 [3]: 2630 nM (active)
- AC50 [4]: 2950 nM (active)
- AC50 [5]: 1860 nM (active)
- IC50 [6]: 2950 nM (active)

SMILES: O=c1c(-c2ccc(O)cc2)coc2cc(O)ccc12
- inclusion score [1]: 2
- period change [7]: 0.115 h (inactive)
- survival [8]: 70.6 (inactive)
- inhibition [9]: -4% (inactive)
- fluorescence ratio (interference) [10]: 1 (inactive)
- remaining activity [2]: 111% (inactive)
- outcome [11]: inactive
- outcome [6]: inactive
- outcome [12]: inactive

SMILES: C=NC(C(=O)NC1C(=O)N2C1SC(C)(C)C2C(=O)O)c1ccccc1 (stereo not drawn)
- inclusion score [1]: 2

SMILES: O=C(O)c1cc(=O)c2cccc(O)c2[nH]1
- inclusion score [1]: 1

SMILES: NC1(C(=O)O)CCCC1
- inclusion score [1]: 2

SMILES: NC1=NCCN1CC(=O)O
- inclusion score [1]: 2

SMILES: COc1cc(C)c2c(=O)cc(-c3ccccc3)oc2c1
- inclusion score [1]: 1

SMILES: CCN1CCCC1CNC(=O)c1cc(S(N)(=O)=O)ccc1OC (stereo not drawn)
- inclusion score [1]: 1.5
- period change [7]: -0.06 h (inactive)
- survival [8]: 17.8 (inactive)
- inhibition [9]: -1% (inactive)
- fluorescence ratio (interference) [10]: 1.1 (inactive)
- remaining activity [2]: 107% (inactive)
- outcome [12]: inactive

SMILES: O=c1[nH]c2cc(Cl)c(Cl)cc2[nH]c1=O
- period change [7]: 0.15 h (inactive)

SMILES: COc1c2ccoc2nc2c(OC)c(OCC(O)C(C)(C)O)ccc12 (stereo not drawn)
- survival [8]: 4.17 (inactive)

SMILES: CCOC(=O)C1=C(O)C(=O)N(Cc2ccccc2)C1
- remaining activity [2]: 101% (inactive)
- outcome [3]: inactive
- outcome [5]: inactive
- outcome [11]: inactive
- outcome [12]: inactive

SMILES: NC(Cn1ccc(=O)c(O)c1)C(=O)O (stereo not drawn)
- inclusion score [1]: 2
- survival [8]: 11.3 (inactive)

SMILES: CCCC(=O)Nc1ncnc2c1ncn2[C@@H]1O[C@@H]2COP(=O)(O)O[C@H]2[C@H]1OC(=O)CCC
- remaining activity [2]: 106% (inactive)

SMILES: CON
- inclusion score [1]: 2

SMILES: CC(=O)N[C@@H]1[C@@H](O)[C@H](O)[C@@H](CO)O[C@H]1O
- inclusion score [1]: 2

SMILES: NC(=O)c1cccc(N)c1
- inclusion score [1]: 2
- period change [7]: 0.16 h (inactive)
- inhibition [9]: 0% (inactive)
- fluorescence ratio (interference) [10]: 1 (inactive)
- remaining activity [2]: 96.2% (inactive)
- outcome [3]: inactive
- outcome [4]: inactive
- outcome [5]: inactive
- outcome [11]: inactive
- outcome [6]: inactive
- outcome [12]: inactive

SMILES: CC(CCc1ccc(O)cc1)NCCc1ccc(O)c(O)c1 (stereo not drawn)
- period change [7]: 0.025 h (inactive)
- survival [8]: 15.4 (inactive)
- inhibition [9]: -1% (inactive)
- fluorescence ratio (interference) [10]: 1 (inactive)
- remaining activity [2]: 94.6% (inactive)
- outcome [12]: inactive

SMILES: O=C(O)c1cc([N+](=O)[O-])ccc1NCCCc1ccccc1
- inclusion score [1]: 2
- period change [7]: 0.025 h (inactive)
- inhibition [9]: -4% (inactive)
- fluorescence ratio (interference) [10]: 1 (inactive)
- remaining activity [2]: 93.2% (inactive)
- outcome [12]: inactive

SMILES: C[C@@H]1[C@H](O)[C@@H](C)/C=C/C=C/C=C/C=C/C=C/C=C/C=C/[C@H](O[C@@H]2O[C@H](C)[C@@H](O)[C@H](N)[C@@H]2O)C[C@@H]2O[C@](O)(C[C@@H](O)C[C@@H](O)[C@H](O)CC[C@@H](O)C[C@@H](O)CC(=O)O[C@H]1C)C[C@H](O)[C@H]2C(=O)O
- outcome [3]: inactive
- outcome [11]: inactive
- outcome [6]: inactive

SMILES: COc1cccc(OC)c1OCCNCC1COc2ccccc2O1 (stereo not drawn)
- period change [7]: 0.335 h (inactive)
- inhibition [9]: -1% (inactive)
- fluorescence ratio (interference) [10]: 1 (inactive)
- remaining activity [2]: 108% (inactive)
- outcome [12]: inactive

SMILES: O=C1c2c(O)cccc2[C@H]([C@@H]2O[C@H](CO)[C@@H](O)[C@H](O)[C@H]2O)c2cc(CO)cc(O)c21
- outcome [11]: inactive

SMILES: COc1ccc([C@@H]2CC(=O)c3c(O)cc(O[C@@H]4O[C@H](CO[C@@H]5O[C@@H](C)[C@H](O)[C@@H](O)[C@H]5O)[C@@H](O)[C@H](O)[C@H]4O)cc3O2)cc1O
- outcome [3]: inactive
- outcome [4]: inactive
- outcome [5]: inactive
- outcome [11]: inactive
- outcome [6]: inactive

SMILES: CC(C)(S)[C@@H](N)C(=O)O
- outcome [3]: inactive
- outcome [4]: inactive
- outcome [5]: inactive
- outcome [11]: inactive
- outcome [6]: inactive
